DAX1 inh-1 = inhibitors of human orphan nuclear receptor DAX1 (NR0B1) | 340,000 compounds, 0.99% hits | AID 504766 | inhibition, % at 6.75 µM | HEK293 Gal4-DAX1 luciferase reporter, luminescence | P51843;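 active = inhibition above the mean over all tested compounds plus 3 SD, cut at about 4.2% in these data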;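 note: 0% = DAX1-transfected cells with DMSO and 100% = empty-vector control cells with DMSO; inhibition shows as a rise in luminescence from relieved DAX1 repression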
Target sequence (P51843 207-470 limits assumed): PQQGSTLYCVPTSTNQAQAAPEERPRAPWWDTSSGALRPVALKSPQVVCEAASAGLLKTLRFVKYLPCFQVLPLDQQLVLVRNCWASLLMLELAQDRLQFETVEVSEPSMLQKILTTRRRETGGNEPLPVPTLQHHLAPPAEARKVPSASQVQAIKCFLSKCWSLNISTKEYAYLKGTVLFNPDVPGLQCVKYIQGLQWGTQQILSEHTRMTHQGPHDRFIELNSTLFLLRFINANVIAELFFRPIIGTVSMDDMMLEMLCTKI
ssDAF12 agonist = S. stercoralis DAF-12 activation, primary screen. HEK293 ssDAF-12/GRIP1 lit1-tk-luc reporter, luminescence; % of 3 µM dafachronic acid response. activation, % at 6.8 µM. 370,000 compounds, 1% hits. AID 652126;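 active = activation above the mean over all tested compounds plus 3 SD, cut at about 0.9% in these data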;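 note: 0% = DMSO-only wells and 100% = 3 µM delta7-dafachronic acid wells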
hgDAF-12 ag = activates the H. glycines DAF-12 receptor ligand-binding domain; HEK293 GAL4-hgDAF12 UAS-luciferase reporter, agonist luminescence; normalized to butyrate control; activation, % at 6.8 µM; 370,000 compounds, 1.8% hits;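 active = activation above a cutoff set at the mean of all screened compounds plus 3 SD, cut at about 10% in these data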;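 note: 0% = DMSO wells and 100% = sodium butyrate wells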
SMARCA2 act = SMARCA2 function activation, primary screen; MG213 cells, MMTV-luciferase reporter, dexamethasone, overnight; activation, % at 9.1 µM; 370,000 compounds, 1% hits; AID 652017; in the data active = activation above about 7.8%;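 note: 0% = vehicle wells and 100% = reference activator wells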
DAX1 inh-2 = inhibitors of DAX1 repression of SF-1 activated StAR promoter; HEK293T StAR-luciferase reporter, SF-1/DAX-1 repression relief; inhibition, % at 6.8 µM; 370,000 compounds, 1.1% hits; AID 652010;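 active = inhibition above the mean over all tested compounds plus 3 SD, cut at about 3.6% in these data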;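 note: 0% = DAX-1 cells with DMSO and 100% = cells lacking DAX-1 with DMSO; higher inhibition means more luminescence from relief of DAX-1 repression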
hcDAF12 agonist = activates DAF-12 receptor from parasite H. contortus. HEK293 hcDAF-12 lit1-tk-luc reporter, luminescence; 0% DMSO, 100% Δ7-dafachronic acid. activation, % at 6.8 µM. 370,000 compounds, 1.4% hits;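 active = activation above the mean of all tested compounds plus 3 SD, cut at about 5.5% in these data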;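 note: 100% = response to 3 µM Δ7-dafachronic acid high control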
Numbers without * were called inactive; x = no result shown. Rows were chosen to be rich in hits. Some 4.8% of all compounds tested hit in one or more screens of this group.

SMILES	DAX1 inh-1	ssDAF12 agonist	hgDAF-12 ag	SMARCA2 act	DAX1 inh-2	hcDAF12 agonist
O=C(CN1C(=O)c2ccccc2S1(=O)=O)NCCSCc1ccccc1Cl	0.8	-1.2	2.3	-0.3	0.6	-2.1
C[C@H]1[C@@H](NC(=O)Cc2ccsc2)CC[C@@]23CCCN2C(=O)CCC[C@@H]13	x	2.6*	-0.2	x	x	2.0
COC(=O)CSc1nc2nc(C)c(Br)cc2[nH]1	-0.1	-1.3	2.6	0.2	0.1	0.0
Cc1ccsc1C(=O)OCC(=O)NC1CCCCC1	2.5	0.1	10.8*	1.5	2.8	3.3
CCOC(=O)[C@H]1[C@H]2COc3ccc(OC)cc3[C@@H]2N2C(=O)c3cc(C)ccc3NC(=O)[C@@]12C	-0.4	-1.3	-3.3	-1.7	-0.6	-2.0
Cc1cc([N+](=O)[O-])nn1CCC(=O)NC1CCCCCC1	0.9	-1.1	-0.4	-0.1	0.1	2.1
CCOc1ccccc1Nc1cc(C)nc2nnnn12	0.5	1.0*	-1.2	-3.6	0.2	1.4
OCCNc1nc(-c2ccccc2)nc2ccccc12	-0.2	1.1*	5.1	0.8	-0.5	0.7
O=C(CCCOc1ccc(Cl)cc1Cl)N1CCCc2ccccc21	-1.0	-1.1	-2.4	0.2	-0.4	0.1
Cc1ccccc1/C=C/C1=NCCN1	-1.3	1.2*	-4.1	-0.3	-0.9	-0.1
Cc1cccc(/C=N/n2c(-c3cc(-c4ccccc4)n[nH]3)n[nH]c2=S)c1	-0.5	-0.9	3.4	0.6	0.4	-0.2
COc1cccc(-c2coc3cc4oc(=O)c(CCC(=O)O)c(C)c4cc23)c1	-0.2	0.1	-0.8	-4.2	-0.1	5.8*
COc1ccc(CNC(=O)Cn2ccc([N+](=O)[O-])n2)cc1OC	-0.7	-1.2	-0.1	1.0	-0.1	-0.3
Cc1nc2sc(-c3ccccc3)cc2c(=O)n1-n1cccc1	2.1	-0.5	11.4*	6.0	1.6	2.8
CC(C)c1ccccc1NC(=O)COC(=O)COc1ccccc1[N+](=O)[O-]	2.8	1.9*	2.5	-1.9	-0.5	-1.3
CCCS(=O)(=O)N1CCN(C(=O)COc2ccc(OC)cc2)CC1	2.0	-1.1	-0.9	-2.7	-0.8	0.5
Cc1cc(NC(=O)CSCC(=O)Nc2nc3ccc(F)cc3s2)no1	0.4	0.2	2.0	1.7	1.2	5.7*
N/C(=N\OC(=O)Cc1ccccc1)c1ccccn1	0.1	-0.6	11.8*	3.7	0.9	0.4
O=C(NC(c1ccccc1)c1ccccc1)C1CCCC1	0.4	1.4*	2.8	-2.4	-0.4	0.1
CCCc1nc2ccc(C(=O)OC)cn2c1Cc1ccc(C)cc1	x	0.6	1.7	0.6	-0.4	3.0
COCCNC(=O)c1ccc(CS(=O)(=O)c2ccc(OC)cc2)o1	5.2*	-0.6	-3.8	0.7	-0.6	-0.2
CCCCOc1c(Cl)cc(C(=O)N(C)CC(=O)Nc2ccc(N3CCOCC3)cc2)cc1OCC	0.6	-1.4	-2.2	-2.4	-1.5	-0.5
Cc1ccc(C(=O)Nc2sc3c(c2C(=O)NCc2ccco2)CCCC3)cc1	1.1	-0.2	5.9	-0.6	0.2	2.7
Cc1ccc(S(=O)(=O)N(C)CC(=O)N2CCCCCCC2)cc1	-1.5	-0.9	0.1	1.6	-0.9	-0.1
COc1cc2c(cc1CNC[C@H]1O[C@@H](n3cc(C)c(=O)[nH]c3=O)C[C@@H]1O)OCO2	5.0*	-0.7	1.4	-2.9	0.4	1.2
SMILES	DAX1 inh-1	ssDAF12 agonist	hgDAF-12 ag	SMARCA2 act	DAX1 inh-2	hcDAF12 agonist
O=C(Nc1ccc(F)cc1)N1CCN(c2nc3ccccc3s2)CC1	-2.0	-2.2	-3.8	-1.6	-1.3	-2.1
Cn1nc(C(=O)Nc2ccc3c(c2)OCO3)c2ccccc2c1=O	-0.3	2.4*	2.4	-0.4	-0.5	-1.0
CCOC(=O)Cn1nnnc1C(CC)N(Cc1cccs1)Cc1cc2cc(C)ccc2[nH]c1=O (centres undefined)	0.5	-1.1	-1.2	-1.6	-0.4	-0.5
O=C(Nc1ccc(Cl)cc1)Nc1ccccn1	4.0	-0.1	12.0*	1.2	1.4	3.6
O=C1c2oc3ccccc3c(=O)c2C(c2ccc(O)cc2)N1c1nccs1 (centres undefined)	6.1*	-1.2	-2.6	-0.2	-0.2	0.5
COC(=O)c1ccccc1NC(=O)c1ccnn1C	-1.1	11.3*	-1.2	2.8	0.0	0.9
CC1CC(CC(=O)NNc2nc(-c3ccccc3)cs2)C(=O)O1 (centres undefined)	6.1*	-1.1	-0.4	5.9	-1.6	-0.2
CS/C(N)=N/N=C/c1cc(Br)cc(Br)c1O	-1.5	-1.3	4.5	-1.4	0.6	0.1
CC(=O)Nc1c(C(=O)O)oc2ccc(Cl)cc12	-1.3	0.2	3.3	-2.5	-0.1	3.8
O=C(Cc1c[nH]c2ccccc12)Nc1nnc(C2CC2)s1	-1.3	-0.5	-7.9	1.6	0.2	1.4
COc1ccc(NC2=CC(=O)CC(C)(C)C2)cc1OC	-0.7	-1.8	-3.6	3.3	0.1	-2.9
Cc1ccc(C(=O)N/C(=C\c2cn(C)c3ccccc23)C(=O)NCCCN2CCOCC2)cc1	0.2	-1.4	-0.2	0.7	0.7	0.9
CCOC(=O)N1CCN(C(=O)C2CCN(C(=O)c3ccc(C(C)(C)C)cc3)CC2)CC1	4.4*	-0.2	-1.5	-2.5	-0.3	1.4
COc1cccc(Cn2nnc(C(=O)NCCc3ccc(Cl)cc3)c2N)c1	5.5*	-1.6	3.0	-2.2	-0.8	-1.3
CCC1CCC/C1=N\NC(=O)c1ccccc1C (centres undefined)	5.3*	0.1	4.6	-1.8	0.2	2.4
COc1cccc(-c2cnc(C(O)c3cccc(C)c3C)[nH]2)c1 (centres undefined)	x	-1.4	-1.3	-1.9	0.2	0.3
COc1ccc(-c2ccc(S(=O)(=O)N3CCCC3)cc2)cc1	5.2*	-1.4	-0.9	-2.2	-0.9	-1.9
Cc1nn(-c2ccc(N3CCCCC3)nn2)c(C)c1CCC(=O)Nc1ccc(F)c(F)c1	-0.5	-1.0	6.1	-1.4	1.1	6.4*
O=C(CS(=O)(=O)c1ccc(F)cc1)Nc1nccs1	1.1	-1.0	0.1	-2.3	2.1	-1.9
COc1ccc(N2C(=O)C3CCCN3C2c2ccccc2F)cc1 (centres undefined)	4.9*	-0.8	0.8	0.6	0.8	1.8
COc1ccc(NC(=O)O/N=C/c2ccncc2)cc1	4.6*	-1.2	7.1	1.7	0.7	0.9
CCCOc1ccc(C(=O)Nc2cccnc2)cc1	-0.3	-1.4	-0.2	1.6	0.0	-1.5
C[C@H](CO)N1C[C@H](C)[C@H](CN(C)Cc2ccc(F)cc2)Oc2ncc(Br)cc2C1=O	x	-0.6	-4.0	-0.5	-0.6	0.9
CCC(C(=O)NC1CCCC1)N(C(=O)Cn1nnc(-c2ccc(OC)c(OC)c2)n1)c1cccc(O)c1 (centres undefined)	-1.0	-0.9	-1.6	-3.1	-0.6	-1.8
